Cycloheximide cs: Cycloheximide Counterscreen for Small Molecule Inhibitors of Shiga Toxin. actives 12% (n = 300,000). cell reporter, cycloheximide protein synthesis inhibition counterscreen. max response, %. AID 2314, 2010; in the data active means max response mostly above about 13%, no sharp cut-off; inactive means mostly below about 14%; further: read at 38.3 µM for the half of the compounds with a filed dose; 0% is about no effect
LmPK inh: qHTS Assay for Inhibitors of Leishmania Mexicana Pyruvate Kinase (LmPK). Q27686. purified LmPK, Kinase-Glo ATP luminescence, 1 h. Potency, µM (series often up to 57.5 µM), for the others: at the highest dose activity change, negative = inhibition, usual class: inhibitors. actives 0.37% (n = 290,000). AID 1721, 2009; further: potency means the concentration at half of the fitted maximal effect; on the % scale 0 is the no-effect control and ±100 the full control effect
Target sequence (Q27686 whole entry, looked up): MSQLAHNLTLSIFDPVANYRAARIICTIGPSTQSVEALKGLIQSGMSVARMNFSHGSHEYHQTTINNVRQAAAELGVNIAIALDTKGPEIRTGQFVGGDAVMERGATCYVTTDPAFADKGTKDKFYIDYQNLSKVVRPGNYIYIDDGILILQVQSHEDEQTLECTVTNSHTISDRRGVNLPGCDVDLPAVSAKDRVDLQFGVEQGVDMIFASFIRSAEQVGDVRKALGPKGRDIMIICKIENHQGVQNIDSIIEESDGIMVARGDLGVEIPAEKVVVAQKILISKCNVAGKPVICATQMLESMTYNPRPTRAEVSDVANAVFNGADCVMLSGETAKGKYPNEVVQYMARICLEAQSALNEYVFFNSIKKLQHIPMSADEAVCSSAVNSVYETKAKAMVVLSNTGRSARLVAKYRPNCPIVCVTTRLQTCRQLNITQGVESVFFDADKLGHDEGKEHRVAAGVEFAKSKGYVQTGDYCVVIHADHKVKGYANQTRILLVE
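In 50 mM imidazole pH 7.2 with 7 mM MgCl2, LmPK (0.1 nM) turned over PEP (0.5 mM) and ADP (0.1 mM) for 1 h at room temperature. Luciferase read-out of ATP.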
Tb PYK inh: qHTS of Trypanosoma Brucei Inhibitors. TbPYK enzyme, Kinase-Glo Plus ATP luminescence, 45 min. pyruvate kinase (Trypanosoma brucei), Q57TT1. actives 0.12% (n = 410,000). AID 624173, 2012. Potency, µM (top dose mostly 76.8 µM), for inactives: at the top dose activity, negative = inhibition, actives largely listed as inhibitors; further: potency means the concentration at half of the fitted maximal effect; on the % scale 0 is the no-effect control and ±100 the full control effect; nearly all actives have a fitted effect of over 50% in size
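Readout: single end-point luminescence (Kinase-Glo Plus, 10 min). Reaction conditions were TbPYK/substrate plus 130 uM ADP, 45 min at RT, pH 7.2 TEA buffer. No-enzyme wells served as controls, and data were normalized before concentration-response fitting.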
Shiga toxin inh: A qHTS for Small Molecule Inhibitors of Shiga Toxin; AID 2315, 2010; Vero cells, Shiga toxin protein synthesis inhibition reporter; actives 9.2% (n = 290,000); inhibition, % at 38.7 µM; in the data active means inhibition mostly above about 28%, no sharp cut-off; inactive means mostly below about 43%; further: 0% is about no effect
FBPA Giardia inh: qHTS Assay for Inhibitors of Fructose-1,6-bisphosphate Aldolase from Giardia Lamblia. A8B2U2. purified Giardia FBPA. Potency, µM (highest dose often 59.6 µM), without a hit: at the highest dose activity, negative = inhibition, hits mostly inhibitors. actives 0.71% (n = 290,000); further: potency means the concentration at half of the fitted maximal effect; on the % scale 0 is the no-effect control and ±100 the full control effect; nearly all actives have a fitted effect of over 55% in size
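40 nM FBPA preincubated 10 min at RT with compound (up to 57.5 uM final), then substrate plus GAPDH/TPI/NAD/arsenate coupling and diaphorase/resazurin added. Fluorescence read after 20 min at RT, 525/598 nm.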
RE007 growth inh: qHTS Assay for Inhibitors of the HIV-1 protein Vpr | S. pombe RE007 Vpr strain, BacTiter-Glo ATP luminescence, 24 h | Potency, µM (doses to about 92.2 µM), inactives show at the top dose activity change, negative = less growth, actives largely listed as inhibitors | actives 0.21% (n = 360,000) | AID 651644, 2012; active means well fitted falling curve with a large enough effect; inconclusive means small, poorly fitted or top-dose-only effect; inactive means no such curve, though single readings can be large or run the other way; further: potency means the concentration at half of the fitted maximal effect; on the % scale 0 is the no-effect control and ±100 the full control effect; nearly all actives have a fitted effect of over 50% in size
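Fission yeast RE007 carrying one integrated HIV-1 vpr copy, seeded at OD 0.01 in PMG+AL medium with 23 nL pinned compound. Grown 24 h at 30 degrees; viability read by BacTiter-Glo luminescence after 5 min.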
* marks the source's active call; other numbers are inactive results; u = inconclusive; x = no result shown. Shown is part of a subset that was picked to be rich in hits. Unless noted, the call rests on the fitted dose curve; in most records, active means well fitted curve in the direction sought with a large enough effect; inconclusive means small, poorly fitted or top-dose-only effect, or another doubt; inactive means no such curve, though single readings can be large; an effect the other way counts as inactive or inconclusive.

SMILES	Cycloheximide cs	LmPK inh	Tb PYK inh	Shiga toxin inh	FBPA Giardia inh	RE007 growth inh
O=c1c(-c2cccc(Cl)c2)nc2cncnc2n1Cc1ccccc1	x	x	x	x	-4%	x
Cc1cc(OC(C)C(=O)NCC2CCC(C(=O)O)CC2)c2c(C)cc(=O)oc2c1 (configuration not stated)	-1	-9%	2%	-3	12%	-2%
O=[N+]([O-])c1ccc(CN2CC(N3CCN(CC4CC4)CC3)CS2(=O)=O)cc1 (configuration not stated)	x	x	2%	x	x	5%
Cc1nnc(SCc2cccc3ccccc23)s1	52*	4%	4%	71*	6%	14%
CC(=O)c1cccc(NC(=O)c2ccc(-c3ccccc3[N+](=O)[O-])o2)c1	70*	-2%	-7%	51*	10µM*	-4%
O=C(CCC1CCCN(C(=O)c2ccccc2Cl)C1)N1CCN(c2ccccn2)CC1 (configuration not stated)	-1	-1%	-2%	-6	5%	-5%
O=C(Nc1ccc(F)cc1F)c1ccc2c(c1)CCN2S(=O)(=O)c1ccc(Cl)cc1	x	x	2%	x	x	x
c1ccc(CNc2nc3ccccc3c3nc(-c4ccccc4)nn23)cc1	x	x	1%	x	x	x
CCn1ccnc1CN(C)C(=O)c1cc(COc2ccccc2SC)on1	53*	-5%	-3%	96*	-4%	-12%
Cc1ccc(/C=C/C(=O)NC2CCCCCCC2)o1	41*	-7%	7.9µM*	74*	-17%	-91%
COc1ccc(C(=O)NCCC2=CCCCC2)cc1[N+](=O)[O-]	24*	0%	-2%	41*	-2%	5%
COC(=O)Cc1c(C)c2ccc3c(c2oc1=O)CN(Cc1ccc(Cl)cc1)CO3	x	x	-1%	x	x	x
Cc1ccc(N=Cc2c(O)c3ccccc3n(C)c2=O)cc1	14*	-12%	-4%	59	-6%	-10%
O=C(Cn1cnc2ccccc2c1=O)c1ccccc1	39*	4%	1%	78*	1%	-4%
Cc1ccc(Cl)cc1NC(=O)c1ccc(CSc2nnnn2C)cc1	1	-2%	8%	-20	-2%	-11%
COc1ccc2cc3cc(C(=O)N4CCN(C5CCCCC5)CC4)oc3nc2c1	6	6%	-6%	7	x	7%
CN(Cc1cc(-c2ccccc2)on1)C(=O)c1cc(COc2c(F)cccc2F)on1	42*	3%	2%	70*	-2%	4%
Cc1ccc(-n2ncc3c(N(CC(C)C)CC(C)C)ncnc32)c(C)c1	x	x	1%	x	x	x
COc1ccc(Cl)cc1-c1nc(-c2ccc(NC(=O)c3ccncc3)cc2)no1	x	x	2%	x	x	-11%
Cc1sc(NC(=O)c2ccco2)c(C(Nc2ccccn2)c2ccccc2)c1C (configuration not stated)	13*	0%	-12%	25	-1%	2%
COc1cccc2c1cc1c(=O)n(CC(=O)NCc3ccco3)nc(C)n12	x	x	1%	x	x	x
COc1ccccc1/C=C/C=N/NC(=O)c1cnccn1	35*	-3%	2%	64*	-10%	-15%
Cc1ccc(C)c(OCC(=O)Nc2ccc(S(=O)(=O)Nc3onc(C)c3C)cc2)c1	-3	-4%	-16%	-1	9%	2%
C/C(=N\Nc1nc2ccccc2[nH]1)c1ccccn1	28*	-12%	x	107*	-22%	x
O=C(CN1C(=O)S/C(=C\C=C\c2ccccc2)C1=O)Nc1ccc(O)cc1	72*	5%	0%	65*	-1%	-19%
SMILES	Cycloheximide cs	LmPK inh	Tb PYK inh	Shiga toxin inh	FBPA Giardia inh	RE007 growth inh
CS(=O)(=O)N(CC(=O)Nc1ccc2c(c1)OCCO2)c1ccc2c(c1)OCO2	10*	1%	-1%	15	-9%	-8%
O=C(Nc1cccc(F)c1)Nc1cccc(Cl)c1	28*	-2%	-1%	x	6%	-7%
O=S(=O)(Cc1noc(-c2ccccc2Cl)n1)c1ccccn1	41*	2%	0%	72*	0%	6%
CCc1ccc(NC(=O)COCc2cc(-c3ccc(F)cc3)on2)cc1	x	x	6%	x	x	x
CCc1ccc2cc3c(cc2n1)C(=O)c1ccccc1-3	x	x	-2%	x	x	-24%
O=C(COc1ccc(Cl)cc1)N(Cc1ccccc1)c1nc(-c2ccccc2)cs1	-3	2%	-15%	16	4%	1%
CCC(C(=O)O/N=C(\N)c1cccc(C)c1)c1ccccc1 (configuration not stated)	24*	-8%	-5%	115	1%	-7%
CC1(C)CC(c2nc(-c3ccccc3)cs2)CCS1 (configuration not stated)	16*	-7%	-3%	-2	1%	-2%
Cc1cc(N)n2ncc(-c3cccc(Br)c3)c2n1	41*	-2%	2%	110*	-1%	u
COc1cccc(N2CCN(c3ncccn3)CC2)c1	60*	-5%	0%	45*	1%	-19%
COc1ccc(CNC(=O)CSc2nnc3c(n2)[nH]c2ccc(OC)cc23)cc1	-1	-4%	1%	20	-19%	-8%
Cc1nc2ccc(NC(=O)c3ccc(Cl)nc3)cc2s1	18*	-1%	0%	24	-7%	-10%
Cc1ccc(C)n1-c1cccc(C(=O)Nc2ccccc2)c1	18*	2%	-25%	37	12%	-13%
COC(=O)n1c(=O)oc2ccccc21	-3	-5%	-1%	6	-1%	30%
O=C(NC1CCCCC1)c1cc2nc(-c3ccco3)cc(C(F)(F)F)n2n1	-2	8%	9%	5	7%	13%
COc1ccc(NC(=O)C2Cc3ccccc3CN2C(=O)c2ccco2)cc1 (configuration not stated)	21*	-7%	-2%	43	x	-18%
Cc1ccc(NC(=O)Nc2cccc(F)c2)nc1	26*	-8%	1%	21	5%	-13%
Cc1cccc(Cc2nnc(CCC(=O)N(C)Cc3ccncc3C)o2)c1	8	-7%	4%	39	6%	-3%
[O-]/C(=C(\C(=S)Nc1ccc(Cl)cc1)[n+]1ccccc1)c1ccc(OC(F)F)cc1	11	-7%	-15%	12	-22%	-23%
Cc1ccc(NC(=O)C2CCN(S(=O)(=O)c3ccc4c(c3)NC(=O)C(C)S4)CC2)c(Cl)c1 (configuration not stated)	16*	13%	0%	10	x	-6%
O=C(Nc1nnc(COc2ccccc2)s1)c1ccco1	1	3%	3%	-6	17%	-9%
COc1ccc(C(=O)O/N=C(\N)Cc2cccs2)cc1OC	-5	-1%	1%	-19	x	-7%
CCc1ccc(CNC(=O)CCc2c(C)nn(-c3ccc(N4CCCC4)nn3)c2C)cc1	x	x	1%	x	x	x
CCn1c(CN2CCC(C)CC2)nc2cc(NC(=O)COc3ccc([N+](=O)[O-])cc3)ccc21	x	x	0%	x	x	x
